Measurements as given in PubChem BioAssay (NCATS).
Results filed as inconclusive are left out. Activity calls are given as the source filed them. Unless noted, calls follow the shape of the dose curve; as a rule, active = well fitted curve in the direction sought with a large enough effect; inconclusive = small, poorly fitted or top-dose-only effect, or another doubt; inactive = no such curve, though single readings can be large; an effect the other way counts as inactive or inconclusive.

Experiments:
[1] = qHTS Assay for Lipid Storage Modulators (AID 1519; calls by dose curve; as to activity change, negative = inhibition: % is scaled to controls: 0 for no effect and ±100 for the full control effect); details: Drosophila S3 cells, BODIPY lipid droplet/cell ratio, laser cytometry, cells loaded with oleic acid; for activity change, negative = inhibition: at 57.5 µM (top of the series)
How it was run: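 Cells seeded at 5,000 per well were treated with compounds over a concentration series and loaded with oleic acid (400 uM, as added). Lipid droplet fluorescence (488 nm excitation, 500-530 nm channel) was read by laser-scanning cytometry and normalized to 20 uM Triacsin C.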

[2] = target: DNA repair nuclease/redox regulator APEX1 (Homo sapiens) (UniProt P27695); assay: qHTS Validation Assay for Inhibitors of the Human Apurinic/apyrimidinic Endonuclease 1 (APE1) (AID 1705;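 also: TAMRA fluorescence gain over two minutes as APE1 cuts a quenched THF abasic duplex; % is scaled to controls: 0 for no effect and ±100 for the full control effect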)
How it was run: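 Read-out: TAMRA fluorescence (525 nm ex, 598 nm em) from cleavage of a quenched THF abasic-site duplex, 50 nM final; activity taken as intensity change between third and first of three reads 60 s apart.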

[3] = Counterscreen for APE1 Inhibitors: Fluorescent Dye Displacement Validation Assay (AID 1707);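 also: plate controls were ThO with dsDNA and no compound for no effect and ThO without dsDNA for full effect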
How it was run: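 Counterscreen flags promiscuous DNA binders: compounds displacing ThO from duplex DNA (abasic THF site, 50 nM) reduce 540 nm emission (480 nm excitation). ThO 250 nM final; Tris-HCl pH 7.5 with NaCl, MgCl2 and Tween-20.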

[4] = qHTS for differential inhibitors of proliferation of Plasmodium falciparum line 3D7 (AID 1876); also: potency is read from the fitted curve at half-maximal effect
[5] = qHTS for differential inhibitors of proliferation of Plasmodium falciparum line D10 (AID 1877);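 also: parasites grown with compound for 72 h before DNA staining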; also: potency is read from the fitted curve at half-maximal effect;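 as to activity change, negative = inhibition: plate controls were vehicle wells for no effect and reference inhibitor wells for full effect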
[6] = qHTS for differential inhibitors of proliferation of Plasmodium falciparum line Dd2 (AID 1882); details: Potency: Plasmodium falciparum Dd2 proliferation inhibition; also: nearly all actives have a fitted effect of over 65% in size; also: potency is read from the fitted curve at half-maximal effect;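 as to activity change, negative = inhibition: compound exposure of 72 h on infected erythrocytes; plate controls were DMSO vehicle for no effect and 0.29 µM artemisinin for full effect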
How it was run: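 RBC culture, 0.3% parasitemia / 2.5% Hct final; cpd added by pin tool in DMSO; 72 h, 37 C, 5% CO2; lysis buffer + SYBR Green I, o/n RT dark; FI 485/535; norm. to artemisinin 0.29 uM and DMSO.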

[7] = qHTS for differential inhibitors of proliferation of Plasmodium falciparum line HB3 (AID 1886); details: Potency: Plasmodium falciparum HB3 proliferation inhibition;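 also: parasites grown with compound for 72 h before SYBR Green readout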; also: potency is read from the fitted curve at half-maximal effect;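 as to activity change, negative = inhibition: plate controls were vehicle for no effect and reference inhibitor for full effect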
[8] = target: RecQ-like DNA helicase BLM (Homo sapiens) (UniProt P54132); assay: qHTS Validation Assay for Inhibitors of Bloom's syndrome helicase (BLM) (AID 2364); also: potency is read from the fitted curve at half-maximal effect;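 as to activity change, negative = inhibition: plate controls were DMSO vehicle for no effect and enzyme-free control for full effect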
How it was run: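 Forked 20-bp duplex substrate (200 nM, TAMRA/BHQ-2) plus 2 mM ATP added after 15 min compound preincubation with 50 nM enzyme, pH 8.0, poly(dI-dC) 2.5 ug/ml. Strand separation followed by fluorescence (525/598 nm) over 2 h, normalized to enzyme-free and DMSO controls.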

[9] = Cytometric Cell-Based qHTS for Inhibitors of the mTORC1 Signaling Pathway in MEF (Tsc2-/-, p53-/-) Cells (AID 2660);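 also: Tsc2 and p53 null MEFs carrying empty vector with compound for 24 h; percent of cells above a phospho-rpS6 to PI ratio cutoff in each well; plate controls were DMSO for no effect and rapamycin for full effect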
How it was run: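 Immunofluorescence qHTS of rpS6 Ser235/236 phosphorylation: MEFs (Tsc2-/-, p53-/-) treated 24 h, 37 C, in DMEM + 10% FBS. Alexa-488 signal normalized to PI count, referenced to rapamycin (7.5 nM) and DMSO; PI cell number recorded for viability.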

[10] = High Content Imaging Cell-Based qHTS for Inhibitors of the mTORC1 Signaling Pathway in MEF (Tsc2-/-, p53-/-) Cells (AID 2666); details: at 38.3 µM (top of the series);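 also: percent of cells scored positive for phospho-rpS6 Ser235/236 immunostaining by imaging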
How it was run: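 Tsc2-/-, p53-/- MEFs (empty-vector stable) grown in DMEM + 10% FBS were exposed to compounds for 24 hrs at 37 degree Celsius, fixed, and stained with Alexa-488 anti-phospho-rpS6 Ser235/236 plus Hoechst. Imaging gave the percentage of positive cells per well.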

[11] = High Content Imaging Cell-Based qHTS for Inhibitors of the mTORC1 Signaling Pathway in MEF Cells (AID 2667);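 also: Tsc2-/- p53-/- MEFs stably re-expressing wild-type Tsc2 exposed 24 h; plate controls were DMSO wells for no effect and rapamycin control wells for full effect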
How it was run: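 Tsc2-/-, p53-/- MEFs stably re-expressing WT Tsc2, grown in DMEM + 10% FBS, were treated with compounds for 24 hrs at 37 degree Celsius, fixed, and stained with Alexa-488 phospho-rpS6 Ser235/236 antibody plus Hoechst; results given as % positive cells.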

[12] = Cytometry Cell-Based qHTS for Inhibitors of the mTORC1 Signaling Pathway in MEF cells (AID 2668);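 also: Tsc2-/- p53-/- mouse embryonic fibroblasts stably re-expressing wild-type Tsc2; percent cells positive for phospho-rpS6 Ser235/236 relative to propidium iodide stain; plate controls were DMSO wells for no effect and 7.5 nM rapamycin control wells for full effect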
How it was run: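 Read-out: phospho-rpS6 Ser235/236 immunofluorescence normalized to propidium iodide intensity, scored as % active cells against a rapamycin (7.5 nM) threshold. Cells: Tsc2-/-, p53-/- MEFs stably expressing WT Tsc2, compound-treated 24 hrs at 37 degree Celsius.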

[13] = target: Endonuclease 4 (Escherichia coli (strain K12)) (UniProt P0A6C1); assay: Counterscreen for APE1 Inhibitors: qHTS Validation Assay for Inhibitors of Endonuclease IV (AID 1708); also: % is scaled to controls: 0 for no effect and ±100 for the full control effect
How it was run: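 The reaction buffer contained 50 mM Tris-HCl pH 7.5, 50 mM NaCl, 2 mM MgCl2, 1 mM DTT and 0.01% Tween-20. Incision of a 50 nM fluorophore/quencher THF substrate by 2 nM enzyme was measured kinetically.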

[14] = qHTS for differential inhibitors of proliferation of Plasmodium falciparum line 7G8 (AID 1815);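 also: parasite growth measured after three days of incubation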; also: potency is read from the fitted curve at half-maximal effect;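 as to activity change, negative = inhibition: plate controls were vehicle wells for no effect and reference inhibitor wells for full effect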
[15] = qHTS for differential inhibitors of proliferation of Plasmodium falciparum line GB4 (AID 1816); details: Potency: Plasmodium falciparum GB4 proliferation inhibition;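 also: parasite growth measured after 72 h incubation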; also: potency is read from the fitted curve at half-maximal effect;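 as to activity change, negative = inhibition: 0% = vehicle DMSO and -100% = reference inhibitor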
[16] = qHTS for differential inhibitors of proliferation of Plasmodium falciparum line W2 (AID 1883); details: Potency: Plasmodium falciparum W2 proliferation inhibition;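 also: potency is read from the fitted curve at half-maximal effect; parasites grown with compound for 72 h before lysis and staining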
[17] = target: ATP-dependent DNA helicase Q1 (Homo sapiens) (UniProt P46063); assay: qHTS Validation Assay for Inhibitors of RecQ-Like Dna Helicase 1 (RECQ1) (AID 2353);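 also: plate controls were DMSO vehicle for no effect and enzyme-free control for full effect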
How it was run: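 RECQ1T1 50 nM; forked duplex (20 bp + 30-nt ss tails) 200 nM, ATP 2 mM final; pH 8.0, 2 mM MgCl2, 2.5 ug/ml poly(dI-dC); 15 min compound preincubation; discontinuous kinetic read over 2 h at RT.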

[18] = qHTS Assay for Identification of Small Molecule Inducers of Hypoxia Response (AID 2120; active = well fitted curve in the direction sought with a large enough effect in the signal ratio, with a control signal flat, not every such curve was filed as active; the % refers to the signal ratio; also: 0% is about no effect)
How it was run: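 HRE-bla ME-180, 2500 cells/well, 0.5% dialyzed FBS medium; cpd titration, 17 h 37 degrees C; CCF4 2.5 h RT; Ex 405, Em 460/530 ratio -> %Activity, AC50.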

[19] = measured here: cell count channel max response
[20] = measured here: lipid channel max response

ATP-dependent DNA helicase Q1 (Homo sapiens), sequence (P46063 whole entry, looked up): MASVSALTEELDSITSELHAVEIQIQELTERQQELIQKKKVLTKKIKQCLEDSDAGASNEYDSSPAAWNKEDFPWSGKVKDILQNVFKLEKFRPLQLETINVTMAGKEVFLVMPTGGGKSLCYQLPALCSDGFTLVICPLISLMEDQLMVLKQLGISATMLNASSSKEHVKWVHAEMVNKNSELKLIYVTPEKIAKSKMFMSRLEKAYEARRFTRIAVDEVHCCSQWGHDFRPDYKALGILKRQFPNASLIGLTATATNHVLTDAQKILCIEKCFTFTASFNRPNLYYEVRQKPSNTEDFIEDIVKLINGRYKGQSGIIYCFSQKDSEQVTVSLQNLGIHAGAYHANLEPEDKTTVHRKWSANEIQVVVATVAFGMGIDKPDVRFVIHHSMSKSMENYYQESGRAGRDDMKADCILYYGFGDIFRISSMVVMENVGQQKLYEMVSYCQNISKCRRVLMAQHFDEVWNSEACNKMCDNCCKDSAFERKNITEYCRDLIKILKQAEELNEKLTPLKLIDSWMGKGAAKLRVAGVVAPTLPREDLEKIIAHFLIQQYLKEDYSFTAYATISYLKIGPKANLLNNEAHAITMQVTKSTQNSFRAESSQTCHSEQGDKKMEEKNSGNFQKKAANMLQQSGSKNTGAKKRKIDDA
DNA repair nuclease/redox regulator APEX1 (Homo sapiens), sequence (P27695 whole entry, looked up): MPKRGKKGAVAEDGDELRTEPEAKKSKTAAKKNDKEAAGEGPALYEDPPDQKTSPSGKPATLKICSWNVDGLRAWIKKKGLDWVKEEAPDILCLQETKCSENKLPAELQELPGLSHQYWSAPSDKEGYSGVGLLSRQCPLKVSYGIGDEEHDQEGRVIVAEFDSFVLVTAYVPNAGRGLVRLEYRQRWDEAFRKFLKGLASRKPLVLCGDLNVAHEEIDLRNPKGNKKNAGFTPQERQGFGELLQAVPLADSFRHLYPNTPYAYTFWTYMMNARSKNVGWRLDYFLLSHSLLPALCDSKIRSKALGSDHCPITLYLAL
RecQ-like DNA helicase BLM (Homo sapiens), sequence (P54132 whole entry, looked up): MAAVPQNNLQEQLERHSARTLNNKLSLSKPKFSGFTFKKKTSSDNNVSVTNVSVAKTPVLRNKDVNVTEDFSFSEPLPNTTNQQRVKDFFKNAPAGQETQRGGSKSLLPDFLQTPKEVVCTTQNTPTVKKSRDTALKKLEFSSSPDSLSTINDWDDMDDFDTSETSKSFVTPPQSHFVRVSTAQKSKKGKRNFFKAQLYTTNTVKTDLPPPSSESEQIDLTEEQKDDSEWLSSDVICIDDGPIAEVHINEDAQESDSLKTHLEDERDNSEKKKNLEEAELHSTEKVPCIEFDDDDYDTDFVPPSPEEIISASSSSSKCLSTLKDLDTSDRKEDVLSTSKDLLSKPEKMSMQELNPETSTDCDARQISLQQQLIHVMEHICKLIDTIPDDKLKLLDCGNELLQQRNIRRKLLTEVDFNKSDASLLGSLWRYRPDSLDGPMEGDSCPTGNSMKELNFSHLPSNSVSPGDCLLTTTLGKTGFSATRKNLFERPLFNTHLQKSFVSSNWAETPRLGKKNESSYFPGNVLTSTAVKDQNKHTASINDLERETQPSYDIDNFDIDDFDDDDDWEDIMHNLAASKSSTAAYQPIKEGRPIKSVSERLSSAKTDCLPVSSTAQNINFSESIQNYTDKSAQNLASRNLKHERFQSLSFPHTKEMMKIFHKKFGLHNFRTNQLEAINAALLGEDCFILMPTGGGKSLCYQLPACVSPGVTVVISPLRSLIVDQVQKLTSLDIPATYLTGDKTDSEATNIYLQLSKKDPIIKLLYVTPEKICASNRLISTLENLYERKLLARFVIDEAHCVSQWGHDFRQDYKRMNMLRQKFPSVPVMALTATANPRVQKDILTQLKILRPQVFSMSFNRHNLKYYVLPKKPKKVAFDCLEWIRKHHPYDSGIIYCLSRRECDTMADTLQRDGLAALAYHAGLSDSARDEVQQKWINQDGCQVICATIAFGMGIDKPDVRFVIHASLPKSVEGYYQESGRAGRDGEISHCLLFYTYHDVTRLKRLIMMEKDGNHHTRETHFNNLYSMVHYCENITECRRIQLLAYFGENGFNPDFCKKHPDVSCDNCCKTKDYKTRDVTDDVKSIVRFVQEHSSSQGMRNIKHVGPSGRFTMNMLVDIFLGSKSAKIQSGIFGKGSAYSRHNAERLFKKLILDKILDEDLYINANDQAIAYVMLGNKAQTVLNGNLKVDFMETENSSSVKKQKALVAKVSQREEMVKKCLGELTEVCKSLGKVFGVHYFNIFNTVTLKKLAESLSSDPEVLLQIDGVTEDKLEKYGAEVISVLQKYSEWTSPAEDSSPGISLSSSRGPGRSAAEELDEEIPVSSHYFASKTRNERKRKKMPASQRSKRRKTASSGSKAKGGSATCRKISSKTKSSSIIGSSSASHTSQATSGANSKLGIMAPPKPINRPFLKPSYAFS

CC(C)(Sc1ccc(CCN(CCCCC2CCCCC2)C(=O)NC2CCCCC2)cc1)C(=O)O
16.5%: max response [1, 19]
active: Potency [8] 28.2 µM
13.3%: max response [1, 20]
inactive: activity change, negative = inhibition [1] -0.767% | outcome [2] | outcome [3] | Potency [4] | Potency [5] | Potency [6] | Potency [7] | outcome [9] | outcome [10] | outcome [11] | outcome [12]

CCOC(=O)N1CCC(=C2c3ccc(Cl)cc3CCc3cccnc32)CC1
inactive: activity change, negative = inhibition [1] 3.85% | outcome [2] | outcome [3] | outcome [13] | outcome [17] | outcome [9]
1.57%: max response [1, 19]
11.7%: max response [1, 20]
active: Potency [14] 2.24 µM | Potency [15] 10 µM | Potency [4] 12.6 µM | Potency [5] 10 µM | Potency [6] 10 µM | Potency [16] 5.01 µM | Potency [7] 10 µM

CC(C)NCC(O)COc1ccc(COCCOC(C)C)cc1 (stereo unspecified)
inactive: outcome [3] | outcome [13] | Potency [4] | Potency [5] | Potency [6] | Potency [7] | outcome [17] | Potency [8] | outcome [9] | outcome [10] | outcome [11] | outcome [12]

CCCC(CCC)C(=O)O
23.9%: max response [1, 19]
inactive: activity change, negative = inhibition [1] 7.45% | outcome [2] | outcome [3] | outcome [13] | outcome [18] | outcome [17] | outcome [9] | outcome [10] | outcome [11] | outcome [12]
36.2%: max response [1, 20]

NC(N)=NC(=O)c1nc(Cl)c(N)nc1N
inactive: outcome [2] | outcome [13] | outcome [17] | outcome [9] | outcome [10] | outcome [11] | outcome [12]

CC(C[N+](C)(C)C)OC(N)=O (stereo unspecified)
-6.21%: max response [1, 20]
-11.2%: max response [1, 19]
inactive: activity change, negative = inhibition [1] 0.608% | outcome [2] | outcome [3] | outcome [13] | Potency [14] | Potency [15] | Potency [4] | Potency [5] | Potency [6] | Potency [7] | outcome [17] | Potency [8] | outcome [9] | outcome [10] | outcome [11] | outcome [12]

CCn1cc(C(=O)O)c(=O)c2cc(F)c(N3CCNC(C)C3)c(F)c21 (stereo unspecified)
active: Potency [4] 11.2 µM | Potency [16] 10 µM
26.1%: max response [1, 20]
inactive: activity change, negative = inhibition [1] 5.34% | outcome [2] | outcome [3] | outcome [17] | Potency [8] | outcome [9] | outcome [10] | outcome [11] | outcome [12]
16.3%: max response [1, 19]
